ChEMBL document CHEMBL2218924, “A broad activity screen in support of a chemogenomic map for kinase signalling research and drug discovery” (Biochem J, 2013)

Key:
[1] = target: Mitogen-activated protein kinase 8 (Homo sapiens) (UniProt P45983); settings: at 10 µM
[2] = target: Mitogen-activated protein kinase 10 (Homo sapiens) (UniProt P53779); settings: at 1 µM
[3] = target: Mitogen-activated protein kinase 10 (Homo sapiens) (UniProt P53779); settings: at 10 µM
[4] = target: Vascular endothelial growth factor receptor 2 (Homo sapiens) (UniProt P35968); settings: at 10 µM
Chain of Vascular endothelial growth factor receptor 2 (Homo sapiens) (P35968 whole entry, the tested form may be a part): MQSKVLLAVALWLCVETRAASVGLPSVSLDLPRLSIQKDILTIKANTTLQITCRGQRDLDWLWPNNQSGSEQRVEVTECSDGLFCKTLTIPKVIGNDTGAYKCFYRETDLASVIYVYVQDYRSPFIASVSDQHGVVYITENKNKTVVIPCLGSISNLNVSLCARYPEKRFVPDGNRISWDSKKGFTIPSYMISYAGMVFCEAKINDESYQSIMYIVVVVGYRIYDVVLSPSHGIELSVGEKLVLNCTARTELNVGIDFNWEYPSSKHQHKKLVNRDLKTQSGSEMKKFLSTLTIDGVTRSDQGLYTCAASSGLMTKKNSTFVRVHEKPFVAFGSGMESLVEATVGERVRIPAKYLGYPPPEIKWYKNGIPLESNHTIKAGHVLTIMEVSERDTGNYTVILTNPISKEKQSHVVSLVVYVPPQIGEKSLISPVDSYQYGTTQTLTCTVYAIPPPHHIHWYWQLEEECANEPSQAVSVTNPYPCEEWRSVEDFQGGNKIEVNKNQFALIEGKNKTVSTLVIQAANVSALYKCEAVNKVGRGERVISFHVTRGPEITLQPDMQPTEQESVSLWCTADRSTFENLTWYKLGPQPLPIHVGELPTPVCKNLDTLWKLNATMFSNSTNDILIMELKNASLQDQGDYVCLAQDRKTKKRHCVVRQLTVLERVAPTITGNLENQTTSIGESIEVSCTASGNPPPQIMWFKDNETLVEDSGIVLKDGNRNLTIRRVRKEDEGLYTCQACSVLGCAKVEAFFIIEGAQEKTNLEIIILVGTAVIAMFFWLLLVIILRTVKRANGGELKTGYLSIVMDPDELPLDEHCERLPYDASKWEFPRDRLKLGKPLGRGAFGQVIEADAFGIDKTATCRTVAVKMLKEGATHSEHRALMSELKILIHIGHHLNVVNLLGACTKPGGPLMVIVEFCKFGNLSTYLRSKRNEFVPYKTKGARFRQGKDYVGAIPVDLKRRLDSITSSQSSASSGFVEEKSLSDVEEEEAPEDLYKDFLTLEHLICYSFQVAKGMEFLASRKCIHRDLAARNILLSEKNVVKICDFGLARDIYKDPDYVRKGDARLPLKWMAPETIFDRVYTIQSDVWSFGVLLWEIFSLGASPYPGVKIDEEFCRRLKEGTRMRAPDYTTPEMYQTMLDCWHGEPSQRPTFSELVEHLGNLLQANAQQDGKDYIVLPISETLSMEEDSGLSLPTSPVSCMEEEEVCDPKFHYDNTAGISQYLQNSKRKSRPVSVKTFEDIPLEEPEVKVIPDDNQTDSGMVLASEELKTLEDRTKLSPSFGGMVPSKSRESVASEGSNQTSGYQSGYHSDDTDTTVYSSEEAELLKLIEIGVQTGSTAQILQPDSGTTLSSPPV

[5] = target: Serine/threonine-protein kinase 10 (Homo sapiens) (UniProt O94804); settings: at 1 µM
Chain of Serine/threonine-protein kinase 10 (Homo sapiens) (O94804 whole entry, looked up): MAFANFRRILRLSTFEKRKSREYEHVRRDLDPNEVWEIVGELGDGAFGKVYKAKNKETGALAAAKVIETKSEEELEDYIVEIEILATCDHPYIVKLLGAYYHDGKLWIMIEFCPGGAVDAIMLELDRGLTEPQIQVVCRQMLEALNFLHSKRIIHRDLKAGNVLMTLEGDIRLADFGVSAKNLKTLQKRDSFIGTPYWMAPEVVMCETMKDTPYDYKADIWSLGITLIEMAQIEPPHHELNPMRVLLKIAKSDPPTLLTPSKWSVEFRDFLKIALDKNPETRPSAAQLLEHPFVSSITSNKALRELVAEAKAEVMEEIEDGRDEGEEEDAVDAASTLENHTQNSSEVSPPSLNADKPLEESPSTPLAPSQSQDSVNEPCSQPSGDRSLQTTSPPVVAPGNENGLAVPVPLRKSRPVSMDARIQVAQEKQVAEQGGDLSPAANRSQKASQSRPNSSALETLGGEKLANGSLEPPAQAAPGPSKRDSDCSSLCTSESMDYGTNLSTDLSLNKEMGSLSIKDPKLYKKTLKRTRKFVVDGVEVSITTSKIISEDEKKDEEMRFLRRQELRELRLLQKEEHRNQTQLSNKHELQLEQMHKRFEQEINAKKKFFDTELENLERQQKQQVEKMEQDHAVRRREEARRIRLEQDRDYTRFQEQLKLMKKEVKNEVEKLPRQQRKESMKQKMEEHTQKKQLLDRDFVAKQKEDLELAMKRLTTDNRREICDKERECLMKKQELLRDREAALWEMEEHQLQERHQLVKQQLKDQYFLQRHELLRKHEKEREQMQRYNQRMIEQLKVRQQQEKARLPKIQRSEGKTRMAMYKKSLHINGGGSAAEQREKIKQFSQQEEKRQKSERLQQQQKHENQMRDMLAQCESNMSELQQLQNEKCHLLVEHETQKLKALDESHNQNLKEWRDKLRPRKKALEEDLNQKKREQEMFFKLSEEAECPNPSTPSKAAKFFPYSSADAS

[6] = target: Serine/threonine-protein kinase 10 (Homo sapiens) (UniProt O94804); settings: at 10 µM
[7] = target: T1, Tyrosine-protein kinase ITK/TSK (Homo sapiens) (UniProt Q08881); settings: at 10 µM
T1 sequence (whole entry): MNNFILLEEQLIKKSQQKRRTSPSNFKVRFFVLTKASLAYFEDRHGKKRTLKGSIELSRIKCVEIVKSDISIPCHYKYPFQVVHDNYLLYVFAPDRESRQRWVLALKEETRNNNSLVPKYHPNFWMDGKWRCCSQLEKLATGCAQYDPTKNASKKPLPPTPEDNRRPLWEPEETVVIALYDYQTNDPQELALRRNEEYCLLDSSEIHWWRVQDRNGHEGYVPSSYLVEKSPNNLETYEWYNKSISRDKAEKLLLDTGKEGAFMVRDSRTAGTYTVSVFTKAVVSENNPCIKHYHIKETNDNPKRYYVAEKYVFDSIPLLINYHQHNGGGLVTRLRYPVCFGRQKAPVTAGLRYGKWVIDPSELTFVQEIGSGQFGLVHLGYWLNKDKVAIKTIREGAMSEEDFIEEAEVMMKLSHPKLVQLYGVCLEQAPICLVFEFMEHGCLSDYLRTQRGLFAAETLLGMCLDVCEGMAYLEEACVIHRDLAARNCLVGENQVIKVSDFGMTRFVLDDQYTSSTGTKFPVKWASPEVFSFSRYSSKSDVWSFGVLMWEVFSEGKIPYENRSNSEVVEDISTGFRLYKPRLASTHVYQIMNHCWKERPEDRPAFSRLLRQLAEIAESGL

[8] = target: Tyrosine-protein kinase JAK2 (Homo sapiens) (UniProt O60674); settings: at 1 µM
[9] = target: Tyrosine-protein kinase JAK2 (Homo sapiens) (UniProt O60674); settings: at 10 µM
[10] = target: T2, Tyrosine-protein kinase JAK3 (Homo sapiens) (UniProt P52333); settings: at 1 µM
T2 sequence (whole entry): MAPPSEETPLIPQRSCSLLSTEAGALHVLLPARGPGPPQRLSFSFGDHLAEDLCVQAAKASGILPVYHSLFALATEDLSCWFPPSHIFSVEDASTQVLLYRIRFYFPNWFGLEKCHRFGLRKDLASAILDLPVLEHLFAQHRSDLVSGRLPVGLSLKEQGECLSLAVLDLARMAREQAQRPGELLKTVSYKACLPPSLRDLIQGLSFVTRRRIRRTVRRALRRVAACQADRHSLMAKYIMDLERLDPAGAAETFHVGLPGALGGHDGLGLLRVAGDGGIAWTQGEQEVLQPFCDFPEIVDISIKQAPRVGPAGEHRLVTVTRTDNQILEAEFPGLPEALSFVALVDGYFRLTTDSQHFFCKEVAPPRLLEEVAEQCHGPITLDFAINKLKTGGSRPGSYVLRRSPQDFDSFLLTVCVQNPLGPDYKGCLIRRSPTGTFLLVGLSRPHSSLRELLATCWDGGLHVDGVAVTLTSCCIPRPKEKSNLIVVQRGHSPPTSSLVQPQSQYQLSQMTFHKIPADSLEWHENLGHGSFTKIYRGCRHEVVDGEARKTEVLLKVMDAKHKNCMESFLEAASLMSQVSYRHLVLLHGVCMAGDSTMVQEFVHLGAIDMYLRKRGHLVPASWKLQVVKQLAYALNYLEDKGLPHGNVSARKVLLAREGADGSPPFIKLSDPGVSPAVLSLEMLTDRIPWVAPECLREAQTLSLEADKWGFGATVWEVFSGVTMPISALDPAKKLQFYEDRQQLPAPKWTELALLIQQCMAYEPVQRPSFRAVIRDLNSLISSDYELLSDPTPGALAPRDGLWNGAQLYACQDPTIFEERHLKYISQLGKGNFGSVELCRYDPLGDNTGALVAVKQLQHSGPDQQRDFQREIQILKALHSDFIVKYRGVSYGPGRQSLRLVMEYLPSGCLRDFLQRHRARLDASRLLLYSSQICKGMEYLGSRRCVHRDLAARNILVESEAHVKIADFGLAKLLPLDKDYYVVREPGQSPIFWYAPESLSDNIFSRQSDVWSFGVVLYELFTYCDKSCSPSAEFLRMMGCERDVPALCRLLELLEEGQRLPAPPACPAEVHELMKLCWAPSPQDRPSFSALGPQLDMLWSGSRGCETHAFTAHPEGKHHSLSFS

[11] = target: T2, Tyrosine-protein kinase JAK3 (Homo sapiens); settings: at 10 µM
[12] = target: Mitogen-activated protein kinase 8 (Homo sapiens) (UniProt P45983); settings: at 1 µM
[13] = target: Mitogen-activated protein kinase 9 (Homo sapiens) (UniProt P45984); settings: at 1 µM
Chain of Mitogen-activated protein kinase 9 (Homo sapiens) (P45984 whole entry, looked up): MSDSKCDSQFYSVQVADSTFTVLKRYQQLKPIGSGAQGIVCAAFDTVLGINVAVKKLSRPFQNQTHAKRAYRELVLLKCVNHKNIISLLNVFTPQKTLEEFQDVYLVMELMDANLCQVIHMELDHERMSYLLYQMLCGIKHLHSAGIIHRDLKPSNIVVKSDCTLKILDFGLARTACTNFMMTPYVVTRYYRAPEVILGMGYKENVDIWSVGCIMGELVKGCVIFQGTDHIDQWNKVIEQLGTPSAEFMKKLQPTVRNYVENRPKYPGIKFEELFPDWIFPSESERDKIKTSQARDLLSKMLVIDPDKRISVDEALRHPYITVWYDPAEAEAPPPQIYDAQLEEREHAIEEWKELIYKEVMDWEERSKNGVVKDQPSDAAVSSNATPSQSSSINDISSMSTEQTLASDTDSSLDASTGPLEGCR

[14] = target: Mitogen-activated protein kinase 9 (Homo sapiens) (UniProt P45984); settings: at 10 µM
[15] = target: Vascular endothelial growth factor receptor 2 (Homo sapiens) (UniProt P35968); settings: at 1 µM
[16] = target: LIM domain kinase 1 (Homo sapiens) (UniProt P53667); settings: at 1 µM
Chain of LIM domain kinase 1 (Homo sapiens) (P53667 whole entry, looked up, the tested form may be a part): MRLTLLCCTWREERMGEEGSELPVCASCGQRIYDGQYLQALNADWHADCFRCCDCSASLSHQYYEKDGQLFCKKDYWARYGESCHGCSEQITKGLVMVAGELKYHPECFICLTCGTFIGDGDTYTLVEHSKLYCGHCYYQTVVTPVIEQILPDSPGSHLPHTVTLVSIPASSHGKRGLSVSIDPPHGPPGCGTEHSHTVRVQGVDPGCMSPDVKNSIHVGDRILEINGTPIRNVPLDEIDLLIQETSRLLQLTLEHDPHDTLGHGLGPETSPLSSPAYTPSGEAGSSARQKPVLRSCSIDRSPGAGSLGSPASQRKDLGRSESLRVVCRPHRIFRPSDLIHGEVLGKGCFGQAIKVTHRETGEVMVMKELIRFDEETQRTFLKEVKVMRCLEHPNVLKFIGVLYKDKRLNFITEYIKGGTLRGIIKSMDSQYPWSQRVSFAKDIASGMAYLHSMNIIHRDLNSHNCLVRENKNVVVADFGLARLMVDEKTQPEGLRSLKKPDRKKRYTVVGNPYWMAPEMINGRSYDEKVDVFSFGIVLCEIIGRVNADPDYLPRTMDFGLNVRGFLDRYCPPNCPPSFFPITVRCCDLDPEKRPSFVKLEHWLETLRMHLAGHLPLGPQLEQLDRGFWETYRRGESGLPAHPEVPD

[17] = target: LIM domain kinase 1 (Homo sapiens) (UniProt P53667); settings: at 10 µM
[18] = target: T3, Serine/threonine-protein kinase STK11 (Homo sapiens) (UniProt Q15831); settings: at 1 µM
T3 sequence (whole entry): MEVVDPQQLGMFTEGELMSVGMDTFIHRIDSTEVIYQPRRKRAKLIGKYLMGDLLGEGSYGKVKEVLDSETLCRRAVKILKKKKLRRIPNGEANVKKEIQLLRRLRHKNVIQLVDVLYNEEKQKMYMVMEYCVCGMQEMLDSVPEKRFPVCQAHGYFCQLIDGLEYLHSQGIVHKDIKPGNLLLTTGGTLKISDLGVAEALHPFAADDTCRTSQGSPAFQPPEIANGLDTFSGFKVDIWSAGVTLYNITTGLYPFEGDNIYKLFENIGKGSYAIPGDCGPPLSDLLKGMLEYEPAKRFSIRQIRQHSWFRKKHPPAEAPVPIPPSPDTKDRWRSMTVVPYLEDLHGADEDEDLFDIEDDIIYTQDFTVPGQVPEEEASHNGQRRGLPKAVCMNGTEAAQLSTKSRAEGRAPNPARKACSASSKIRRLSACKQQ

[19] = target: T3, Serine/threonine-protein kinase STK11 (Homo sapiens); settings: at 10 µM
[20] = target: Tyrosine-protein kinase Lck (Homo sapiens) (UniProt P06239); settings: at 1 µM
Chain of Tyrosine-protein kinase Lck (Homo sapiens) (P06239 2-509 limits assumed): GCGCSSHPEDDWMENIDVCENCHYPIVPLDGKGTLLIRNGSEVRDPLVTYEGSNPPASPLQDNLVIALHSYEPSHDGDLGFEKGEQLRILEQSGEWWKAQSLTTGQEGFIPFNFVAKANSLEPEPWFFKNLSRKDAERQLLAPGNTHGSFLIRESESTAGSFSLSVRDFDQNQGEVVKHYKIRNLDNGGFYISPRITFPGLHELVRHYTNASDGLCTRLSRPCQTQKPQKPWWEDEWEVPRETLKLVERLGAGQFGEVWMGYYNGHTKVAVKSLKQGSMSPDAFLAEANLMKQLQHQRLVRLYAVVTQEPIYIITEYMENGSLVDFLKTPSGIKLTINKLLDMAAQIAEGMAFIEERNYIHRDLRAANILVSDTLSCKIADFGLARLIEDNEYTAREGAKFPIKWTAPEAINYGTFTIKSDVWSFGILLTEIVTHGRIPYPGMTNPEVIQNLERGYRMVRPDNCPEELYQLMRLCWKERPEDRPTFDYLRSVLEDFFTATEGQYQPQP

Chain of Mitogen-activated protein kinase 10 (Homo sapiens) (P53779 whole entry): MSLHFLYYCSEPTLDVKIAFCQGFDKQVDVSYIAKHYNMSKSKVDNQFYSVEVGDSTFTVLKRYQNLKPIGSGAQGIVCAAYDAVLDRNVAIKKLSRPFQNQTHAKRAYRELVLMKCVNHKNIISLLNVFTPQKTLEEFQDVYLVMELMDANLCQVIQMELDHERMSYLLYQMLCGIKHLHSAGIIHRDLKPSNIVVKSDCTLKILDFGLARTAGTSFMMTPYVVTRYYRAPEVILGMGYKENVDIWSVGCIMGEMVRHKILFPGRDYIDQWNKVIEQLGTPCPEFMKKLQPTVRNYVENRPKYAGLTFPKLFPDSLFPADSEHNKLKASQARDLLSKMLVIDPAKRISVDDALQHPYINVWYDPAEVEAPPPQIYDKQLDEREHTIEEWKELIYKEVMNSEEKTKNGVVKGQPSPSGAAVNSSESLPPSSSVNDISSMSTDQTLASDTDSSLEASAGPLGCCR
Chain of Mitogen-activated protein kinase 8 (Homo sapiens) (P45983 whole entry): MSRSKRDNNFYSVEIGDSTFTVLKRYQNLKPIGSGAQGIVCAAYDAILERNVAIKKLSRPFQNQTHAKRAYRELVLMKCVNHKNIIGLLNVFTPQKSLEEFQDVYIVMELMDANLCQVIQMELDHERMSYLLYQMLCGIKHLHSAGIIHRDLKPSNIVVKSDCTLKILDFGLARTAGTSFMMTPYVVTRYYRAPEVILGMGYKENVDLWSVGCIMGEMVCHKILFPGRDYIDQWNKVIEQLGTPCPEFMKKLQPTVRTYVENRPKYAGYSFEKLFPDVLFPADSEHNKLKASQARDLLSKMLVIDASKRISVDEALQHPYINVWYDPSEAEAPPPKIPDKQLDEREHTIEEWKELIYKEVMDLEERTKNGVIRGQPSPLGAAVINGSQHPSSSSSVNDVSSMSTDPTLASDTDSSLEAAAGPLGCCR

SMILES: N#CC(C#N)=C(N)/C(C#N)=C/c1ccc(O)cc1
- residual activity [1]: 83%
- residual activity [2]: 96%
- residual activity [3]: 88%
- residual activity [4]: 92%
- residual activity [5]: 98%
- residual activity [6]: 96%

SMILES: COc1cc2ncnc(Nc3ccc(O)c(Br)c3)c2cc1OC
- residual activity [7]: 71%
- residual activity [8]: 102%
- residual activity [9]: 55%
- residual activity [10]: 93%
- residual activity [11]: 57%
- residual activity [12]: 96%
- residual activity [1]: 54%
- residual activity [13]: 99%
- residual activity [14]: 78%
- residual activity [2]: 51%
- residual activity [3]: 13%
- residual activity [15]: 30%
- residual activity [4]: 4%
- residual activity [16]: 78%
- residual activity [17]: 49%
- residual activity [18]: 106%
- residual activity [19]: 97%
- residual activity [5]: 17%
- residual activity [6]: 8%
- residual activity [20]: 27%

SMILES: CO[C@H]1[C@@H](OC)C[C@H](C)[C@@H](OC)C2=CC(=O)C=C(NC(=O)/C(C)=C/C=C/[C@H](OC)[C@@H](OC(N)=O)/C(C)=C/[C@@H]1C)C2=O
- residual activity [7]: 107%
- residual activity [8]: 114%
- residual activity [9]: 97%
- residual activity [10]: 94%
- residual activity [11]: 63%
- residual activity [12]: 120%
- residual activity [1]: 89%
- residual activity [13]: 114%
- residual activity [14]: 100%
- residual activity [2]: 113%
- residual activity [3]: 110%
- residual activity [15]: 97%
- residual activity [4]: 87%
- residual activity [16]: 109%
- residual activity [17]: 90%
- residual activity [18]: 97%
- residual activity [19]: 90%
- residual activity [5]: 100%
- residual activity [20]: 142%

SMILES: Oc1n[nH]c2nnc(-c3c(-c4ccccc4)nn4ccccc34)cc12
- residual activity [7]: 102%
- residual activity [8]: 99%
- residual activity [9]: 102%
- residual activity [10]: 104%
- residual activity [11]: 100%
- residual activity [12]: 96%
- residual activity [1]: 87%
- residual activity [13]: 93%
- residual activity [14]: 92%
- residual activity [2]: 52%
- residual activity [3]: 43%
- residual activity [15]: 93%
- residual activity [4]: 89%
- residual activity [16]: 77%
- residual activity [17]: 87%
- residual activity [18]: 91%
- residual activity [19]: 96%
- residual activity [5]: 100%
- residual activity [6]: 79%
- residual activity [20]: 88%

SMILES: COc1cc2ncc(-c3ccccc3)nc2cc1OC
- residual activity [10]: 92%
- residual activity [11]: 58%
- residual activity [2]: 99%
- residual activity [3]: 79%
- residual activity [5]: 90%
- residual activity [6]: 88%

SMILES: Cc1cccc(-c2[nH]c(C(C)(C)C)nc2-c2ccc3c(c2)OCO3)n1
- residual activity [7]: 103%
- residual activity [1]: 97%
- residual activity [14]: 94%
- residual activity [2]: 90%
- residual activity [3]: 85%
- residual activity [15]: 101%
- residual activity [4]: 79%
- residual activity [17]: 95%
- residual activity [18]: 102%
- residual activity [19]: 101%
- residual activity [5]: 87%
- residual activity [6]: 106%
- residual activity [20]: 146%

SMILES: CNc1cc2c(Nc3cccc(Br)c3)ncnc2cn1
- residual activity [7]: 87%
- residual activity [8]: 70%
- residual activity [9]: 56%
- residual activity [10]: 96%
- residual activity [11]: 78%
- residual activity [12]: 100%
- residual activity [1]: 97%
- residual activity [13]: 98%
- residual activity [14]: 92%
- residual activity [2]: 97%
- residual activity [3]: 60%
- residual activity [15]: 85%
- residual activity [4]: 40%
- residual activity [16]: 102%
- residual activity [17]: 43%
- residual activity [18]: 99%
- residual activity [19]: 95%
- residual activity [5]: 27%
- residual activity [6]: 10%
- residual activity [20]: 87%
